Measured values taken from PubChem BioAssay (NCATS).
Results filed as inconclusive are left out. Unless noted, calls come from the whole dose curve; as a rule, active = well fitted curve in either direction with a large enough effect (not every such curve was filed as active); inconclusive = small, poorly fitted or top-dose-only effect, or another doubt; inactive = flat fitted curve, though single readings scatter.

Legend:
[1] = AP1 Signaling Pathway (AID 357); details: ME-180 AP-1-bla reporter, EGF-induced, beta-lactamase ratio, 5 h; at 17.2 µM (top of the series) unless noted; note: % is set by controls: 0 for no effect and ±100 for the full control effect
Summary of the method: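 AP-1-bla ME-180 cells with beta-lactamase reporter under AP-1 response element, stimulated with EC50 EGF; compounds titrated, 5 hours at 37 degrees Celsius. CCF4 read at 460/530 nm ratio; positive and negative modulators judged by AC50.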

[2] = NFAT Signaling Pathway (AID 444); details: Jurkat NFAT-bla M1, carbachol, beta-lactamase ratio, 5 h; at 17.2 µM (top of the series) unless noted;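 note: carbachol stimulus at about its EC50 of 1 µM final; % is set by controls: 0 for no effect and ±100 for the full control effect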
Summary of the method: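 Jurkat cells with NFAT-driven β-lactamase reporter and co-expressed M1 receptor, stimulated with carbachol (final 1 uM, ~EC50), compound titration, 5 h at 37 °C. CCF4 loaded 1 h at RT; 460/530 nm ratio gave %activity and AC50.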

[3] = Stat Signaling Pathway (AID 446); details: ME-180 SIE beta-lactamase reporter, IL-6 stimulated, 5 h; at 17.2 µM (top of the series) unless noted;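 note: ME-180 cervical cancer cells given 40 pM IL-6 alongside compound; SIE-controlled beta-lactamase reporter measured as 460/530 nm FRET emission ratio; % is set by controls: 0 for no effect and ±100 for the full control effect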
Summary of the method: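 Screening format detects activators and inhibitors alike: ME-180 SIE-bla cells stimulated at 40 pM IL-6 for 5 hrs with compound, then dual-emission beta-lactamase read at 405 nm excitation.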

[4] = target: Glucocorticoid receptor (Homo sapiens) (UniProt P04150); experiment: GR-GFP Redistribution (AID 450;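 active = compounds whose dose series gives a full or clear partial fitted curve of increased nuclear translocation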; note: potency is the fitted concentration of half-maximal effect)
Chain of Glucocorticoid receptor (Homo sapiens) (P04150 whole entry, looked up): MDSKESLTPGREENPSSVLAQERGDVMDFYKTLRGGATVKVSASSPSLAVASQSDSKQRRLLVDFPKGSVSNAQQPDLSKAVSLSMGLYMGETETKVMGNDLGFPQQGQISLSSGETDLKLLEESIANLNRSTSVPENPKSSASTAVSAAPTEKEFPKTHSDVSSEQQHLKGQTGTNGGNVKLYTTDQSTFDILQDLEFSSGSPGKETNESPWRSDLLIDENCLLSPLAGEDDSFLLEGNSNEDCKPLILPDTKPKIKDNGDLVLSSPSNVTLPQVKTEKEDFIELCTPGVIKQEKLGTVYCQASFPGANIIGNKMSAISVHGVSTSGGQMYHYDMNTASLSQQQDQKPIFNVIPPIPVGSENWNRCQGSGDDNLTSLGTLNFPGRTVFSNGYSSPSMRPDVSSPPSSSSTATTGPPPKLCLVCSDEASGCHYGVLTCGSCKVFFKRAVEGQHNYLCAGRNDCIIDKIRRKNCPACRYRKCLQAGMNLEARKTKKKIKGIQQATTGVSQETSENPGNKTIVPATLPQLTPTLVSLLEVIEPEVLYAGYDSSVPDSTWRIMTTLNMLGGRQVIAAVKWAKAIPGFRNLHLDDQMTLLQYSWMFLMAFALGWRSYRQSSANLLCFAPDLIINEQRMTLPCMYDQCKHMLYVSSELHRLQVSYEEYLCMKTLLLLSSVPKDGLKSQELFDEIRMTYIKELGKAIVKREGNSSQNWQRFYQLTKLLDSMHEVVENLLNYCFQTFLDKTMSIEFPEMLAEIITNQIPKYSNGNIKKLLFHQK

O=c1[nH]c(CN2CCCCC2)nc2c1C1(CCCCC1)Cc1ccccc1-2
inactive: activity change, negative = inhibition [1] 24.9% | activity change, negative = inhibition [2] 4.2% | activity, negative = inhibition [3] -5.46% | Potency [4] > 20.6 µM

CC1(C)Cc2c(c(-c3ccccc3)nc3[nH][nH]c(=O)c23)CO1
inactive: activity change, negative = inhibition [1] -1.59% | activity change, negative = inhibition [2] -1.86% | activity, negative = inhibition [3] 12.3% | Potency [4] > 20.6 µM

CCC(=O)NC1(C(F)(F)F)C(=O)Nc2c1c(=O)[nH]c(=O)n2Cc1ccco1 (centres undefined)
inactive: activity change, negative = inhibition [1] 6.62% | activity change, negative = inhibition [2] 18.9% | activity, negative = inhibition [3] -0.859% | Potency [4] > 20.6 µM

Fc1cc(F)c(F)c(SCCc2ccncc2)c1F
inactive: activity change, negative = inhibition [1] -7.09% | activity change, negative = inhibition [2] -5.43% | activity, negative = inhibition [3] -0.589% | Potency [4] > 20.6 µM

Cn1c(=O)c2c(nc(Br)n2CCSc2nc3ccccc3o2)n(C)c1=O
inactive: activity change, negative = inhibition [1] 5.24% | activity change, negative = inhibition [2] 1.98% | activity, negative = inhibition [3] 10.5% | Potency [4] > 20.6 µM

CCOC(=O)CSC1=C(C#N)C(c2ccc3c(c2)OCO3)CC(=O)N1 (centres undefined)
inactive: activity change, negative = inhibition [1] -5.02% | activity change, negative = inhibition [2] 4.11% | activity, negative = inhibition [3] 3.81% | Potency [4] > 20.6 µM

CCOC(=O)CCc1c(C)c(C#N)c2nc3ccccc3n2c1-n1ccnc1C
inactive: activity change, negative = inhibition [1] -3.36% | activity change, negative = inhibition [2] -1.61% | activity, negative = inhibition [3] -4.34% | Potency [4] > 20.6 µM

CCOC(=O)COc1nc(N(C)C)nc(N(C)C)n1
inactive: activity change, negative = inhibition [1] 5.84% | activity change, negative = inhibition [2] -1.43% | activity, negative = inhibition [3] 8.42% | Potency [4] > 20.6 µM

COC(=O)c1cc(OC)c(OC)cc1N
inactive: activity change, negative = inhibition [1] 0.8% | activity change, negative = inhibition [2] 0.905% | activity, negative = inhibition [3] -0.00836% | Potency [4] > 20.6 µM

CCN(CC)C(=O)C1CCN(c2ncnc3c2cnn3-c2ccc(C)cc2C)CC1
inactive: activity change, negative = inhibition [1] -10.6% | activity change, negative = inhibition [2] 7.48% | activity, negative = inhibition [3] -7.04% | Potency [4] > 20.6 µM

O=C(NCCN1CCOCC1)c1cc2n(n1)C(C(F)(F)F)CC(c1ccc(F)cc1)N2 (centres undefined)
inactive: activity change, negative = inhibition [1] 2.33% | activity change, negative = inhibition [2] 0.228% | activity, negative = inhibition [3] 8.95% | Potency [4] > 20.6 µM

COc1ccc(C(CC(=O)O)NC(=O)OC(C)(C)C)cc1 (centres undefined)
inactive: activity change, negative = inhibition [1] 12.1% | activity change, negative = inhibition [2] -0.371% | activity, negative = inhibition [3] 3.55% | Potency [4] > 20.6 µM

CCCCCOc1ccccc1C(=O)NCCCC(=O)O
inactive: activity change, negative = inhibition [1] 2.16% | activity change, negative = inhibition [2] -1.98% | activity, negative = inhibition [3] 1.72% | Potency [4] > 20.6 µM

CCC1SC2=NC(C)=C(C(=O)OCCOC)C(c3ccc(C(=O)OC)cc3)N2C1=O (centres undefined)
inactive: activity change, negative = inhibition [1] 17.5% | activity change, negative = inhibition [2] 6.06% | activity, negative = inhibition [3] -2.24% | Potency [4] > 20.6 µM

CCOc1ccc(C2C(C(=O)c3ccc(C)o3)=C(O)C(=O)N2CCN2CCOCC2)cc1OC (centres undefined)
inactive: activity change, negative = inhibition [1] 0.475% | activity change, negative = inhibition [2] 4.63% | activity, negative = inhibition [3] 0.944% | Potency [4] > 20.6 µM

CCCCC(C(=O)O)C(C)CC(=O)Nc1cccc(C(=O)O)c1 (centres undefined)
inactive: activity change, negative = inhibition [1] 5.92% | activity change, negative = inhibition [2] -0.782% | activity, negative = inhibition [3] 12.4% | Potency [4] > 20.6 µM

Cc1nc2c(c(N3CCOCC3)n1)OCC(=O)N2
inactive: activity change, negative = inhibition [1] 6.3% | activity change, negative = inhibition [2] -1.47% | activity, negative = inhibition [3] 6.75% | Potency [4] > 20.6 µM

CSc1nc2sc3c(c2c2nncn12)CCC3
inactive: activity change, negative = inhibition [1] -7.57% | activity change, negative = inhibition [2] -18% | activity, negative = inhibition [3] -3.42% | Potency [4] > 20.6 µM

CN1C(=O)CC(N2CCN(c3ccc(Cl)c(Cl)c3)CC2)C1=O (centres undefined)
inactive: activity change, negative = inhibition [1] 17.6% | activity change, negative = inhibition [2] 16.8% | activity, negative = inhibition [3] 0.709% | Potency [4] > 20.6 µM

CSc1nc(Oc2ccc(=O)[nH]n2)nc(N(C)C)n1
inactive: activity change, negative = inhibition [1] 0.488% | activity change, negative = inhibition [2] -5.44% | activity, negative = inhibition [3] 3.84% | Potency [4] > 20.6 µM

O/N=C1\CCc2cc(Cl)ccc21
inactive: activity change, negative = inhibition [1] -7.29% | activity change, negative = inhibition [2] -1.82% | activity, negative = inhibition [3] 6.47% | Potency [4] > 20.6 µM

C=CCNc1nc(C2(C)CC3(CC(C)(C)OC3=O)C(=O)O2)cs1 (centres undefined)
inactive: activity change, negative = inhibition [1] -3.51% | activity change, negative = inhibition [2] -7.31% | activity, negative = inhibition [3] -18.1% | Potency [4] > 20.6 µM

Cc1nnc(SCc2nc3ccccc3[nH]2)s1
inactive: activity change, negative = inhibition [1] 1.21% | activity change, negative = inhibition [2] 8.95% | activity, negative = inhibition [3] 4.08% | Potency [4] > 20.6 µM

Cc1c(C2CC(=O)N(c3ccccc3)C2=O)[nH]n(-c2ccccc2)c1=O (centres undefined)
inactive: activity change, negative = inhibition [1] -2.21% | activity change, negative = inhibition [2] -3.65% | activity, negative = inhibition [3] 1.65% | Potency [4] > 20.6 µM

Cc1cc(C)n(CC(=O)c2ccccc2)c(=O)c1C#N
inactive: activity change, negative = inhibition [1] 17.1% | activity change, negative = inhibition [2] -3.95% | activity, negative = inhibition [3] -3.77% | Potency [4] > 20.6 µM

CN1C(=O)N(c2ccccc2)C(Nc2nncs2)C1(C)C (centres undefined)
inactive: activity change, negative = inhibition [1] 2.23% | activity change, negative = inhibition [2] -8.24% | activity, negative = inhibition [3] -1.47% | Potency [4] > 20.6 µM
